Where “and” joins values, the source holds several entries; their conditions need not be identical. Equal values may be shown once. Among all 5,500 compounds or so, about 2,000 (36%) were called active. About 18% were inconclusive and are not listed. No stated cut-off is given here; in the data, active means normalized growth mostly below about 0.91 (no sharp cut-off); inconclusive means no clear call, values can overlap the other calls; inactive means mostly above about 0.92. The list shows a part of the results.
Assay: chemical genetic growth profiling, strain panel (AID 1159580);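 further: tested at 20 µM; growth read once vehicle control cultures reached saturation at 30 °C; 1 = growth at the plate median or of vehicle wells; lower values mean less growth of the strain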
Conditions: S. cerevisiae deletion strains, growth OD

Measured: normalized growth

CC1(C)CC2C1CC[C@]1(CBr)CCC3C(CC(=O)O)C(=O)O[C@@]32C1 (stereo partly specified)
inactive: locus YAL021C, strain ccr4, active compounds read low 0.992 | locus YAL026C, strain drs2, active compounds read low 1.02 | locus YAL030W, strain snc1, active compounds read low 1.01 | locus YBL061C, strain skt5, active compounds read low 1.01 | locus YBR009C, strain hhf1, active compounds read low 1.03 | locus YBR021W, strain FUR4, active compounds read low 1.01 | locus YBR023C, strain chs3, active compounds read low 1.01 | locus YBR171W, strain sec66, active compounds read low 1.01 | locus YBR229C, strain ROT2, active compounds read low 0.958 | locus YBR231C, strain swc5, active compounds read low 1.01 | locus YBR279W, strain paf1, active compounds read low 1.01 | locus YCL011C, strain gbp2, active compounds read low 1.01 | locus YCL016C, strain dcc1, active compounds read low 1.01 | locus YCL029C, strain bik1, active compounds read low 0.985 | locus YCL061C, strain MRC1, active compounds read low 1.01 | locus YCL069W, strain vba3, active compounds read low 1.01 | locus YCR088W, strain abp1, active compounds read low 1.01 | locus YDL005C, strain med2, active compounds read low 1 | locus YDL035C, strain GPR1, active compounds read low 0.984 | locus YDL040C, strain nat1, active compounds read low 1.01 | locus YDL074C, strain BRE1, active compounds read low 1 | locus YDL101C, strain DUN1, active compounds read low 1 | locus YDL134C, strain PPH21, active compounds read low 1.05 | locus YDL185W, strain tfp1, active compounds read low 0.971 | locus YDL192W, strain arf1, active compounds read low 0.976 | locus YDR001C, strain nth1, active compounds read low 1.01 | locus YDR069C, strain doa4, active compounds read low 1.02 | locus YDR101C, strain arx1, active compounds read low 0.98 | locus YDR137W, strain rgp1, active compounds read low 0.997 | locus YDR150W, strain NUM1, active compounds read low 1 | locus YDR159W, strain sac3, active compounds read low 1.03 | locus YDR162C, strain NBP2, active compounds read low 0.976 | locus YDR195W, strain ref2 1 | locus YDR297W, strain sur2, active compounds read low 1.01 | locus YDR318W, strain mcm21, active compounds read low 0.989 | locus YDR334W, strain swr1, active compounds read low 1.01 | locus YDR335W, strain msn5, active compounds read low 1.02 | locus YDR388W, active compounds read low 1 | locus YDR392W, strain spt3, active compounds read low 0.968 | locus YDR502C, strain sam2, active compounds read low 1.03 | locus YEL003W, strain gim4, active compounds read low 1.02 | locus YEL037C, strain rad23, active compounds read low 1.01 | locus YEL061C, strain CIN8 (second series), active compounds read low 1.01 | locus YEL061C, strain CIN8, active compounds read low 0.978 | locus YER015W, strain faa2, active compounds read low 1 | locus YER016W, strain bim1, active compounds read low 1.02 | locus YER110C, active compounds read low 0.984 | locus YER111C, strain swi4, active compounds read low 1.01 | locus YER155C, strain BEM2 (second series), active compounds read low 1.04 | locus YER155C, strain BEM2, active compounds read low 0.986 | locus YER167W, strain BCK2, active compounds read low 0.993 | locus YFR010W, strain ubp6, active compounds read low 1.01 | locus YGL078C, strain dbp3, active compounds read low 1.04 | locus YGL086W, strain mad1, active compounds read low 1 | locus YGL167C, strain pmr1, active compounds read low 1.01 | locus YGL173C, strain kem1, active compounds read low 1.01 | locus YGL227W, strain vid30, active compounds read low 1.02 | locus YGL240W, strain doc1, active compounds read low 1.03 | locus YGL248W, strain PDE1, active compounds read low 1.03 | locus YGL253W, strain hxk2, active compounds read low 1.01 | locus YGR135W, strain pre9, active compounds read low 1.09 | locus YGR229C, strain SMI1, active compounds read low 0.965 | locus YGR252W, strain gcn5, active compounds read low 1.08 | locus YHR013C, strain ard1, active compounds read low 1.01 | locus YHR027C, strain rpn1, active compounds read low 1.01 | locus YHR030C, strain SLT2, active compounds read low 0.983 | locus YHR079C, strain IRE1 (second series), active compounds read low 0.994 | locus YHR079C, strain IRE1, active compounds read low 1.02 | locus YHR094C, strain hxt1, active compounds read low 0.979 | locus YHR129C, strain ARP1, active compounds read low 0.995 | locus YHR142W, strain chs7, active compounds read low 0.998 | locus YHR200W, strain rpn10, active compounds read low 1 | locus YIL066C, strain RNR3, active compounds read low 0.98 | locus YIL073C, strain SPO22, active compounds read low 1.07 | locus YIL125W, strain kgd1, active compounds read low 0.984 | locus YIR030C, strain dcg1, active compounds read low 0.992 | locus YJL092W, strain hpr5, active compounds read low 1.01 | locus YJL095W, strain BCK1 (second series), active compounds read low 1.02 | locus YJL095W, strain BCK1, active compounds read low 1.07 and 0.997 | locus YJL115W, strain asf1, active compounds read low 1.02 | locus YJL129C, strain trk1, active compounds read low 0.997 | locus YJL134W, strain LCB3, active compounds read low 0.993 | locus YJL154C, strain vps35, active compounds read low 1 | locus YJL164C, strain tpk1, active compounds read low 1.03 | locus YJL166W, strain qcr8, active compounds read low 1 | locus YJL168C, strain set2, active compounds read low 1 | locus YJL187C, strain SWE1 (second series), active compounds read low 1.02 | locus YJL187C, strain SWE1, active compounds read low 1.02 | locus YJR066W, strain TOR1, active compounds read low 0.922 | locus YJR075W, strain HOC1, active compounds read low 1.02 | locus YKL009W, strain mrt4, active compounds read low 0.976 | locus YKL068W, active compounds read low 0.989 | locus YKL085W, strain MDH1 (second series), active compounds read low 0.995 | locus YKL085W, strain MDH1, active compounds read low 0.995 | locus YKL160W, strain elf1, active compounds read low 0.99 | locus YKL190W, strain CNB1, active compounds read low 0.994 | locus YKR001C, strain vps1, active compounds read low 0.993 | locus YKR026C, strain gcn3, active compounds read low 0.996 | locus YKR091W, strain srl3, active compounds read low 1.01 | locus YLL001W, strain dnm1, active compounds read low 1.03 | locus YLL026W, active compounds read low 1.02 | locus YLL041C, strain sdh2, active compounds read low 1.01 | locus YLR027C, strain aat2, active compounds read low 1.01 | locus YLR039C, strain RIC1, active compounds read low 1.07 | locus YLR058C, strain SHM2, active compounds read low 0.996 | locus YLR102C, strain apc9, active compounds read low 0.995 | locus YLR113W, strain HOG1, active compounds read low 1.03 | locus YLR221C, strain rsa3, active compounds read low 1.01 | locus YLR258W, strain gsy2, active compounds read low 1.03 | locus YLR262C, strain YPT6 (second series), active compounds read low 0.976 | locus YLR268W, strain sec22, active compounds read low 0.96 | locus YLR320W, strain mms22, active compounds read low 1.02 | locus YLR330W, strain CHS5, active compounds read low 0.992 | locus YLR342W, strain FKS1, active compounds read low 1.01 | locus YLR357W, strain rsc2, active compounds read low 1.04 | locus YLR370C, strain arc18, active compounds read low 1.01 | locus YLR371W, strain rom2, active compounds read low 1.01 | locus YLR384C, strain iki3, active compounds read low 1.01 | locus YLR418C, strain cdc73, active compounds read low 1.04 | locus YML016C, strain PPZ1, active compounds read low 0.997 | locus YML032C, strain rad52, active compounds read low 0.992 | locus YML120C, strain ndi1, active compounds read low 1.02 | locus YML124C, strain tub3, active compounds read low 0.992 | locus YMR058W, strain fet3, active compounds read low 1.02 | locus YMR078C, strain ctf18, active compounds read low 0.998 | locus YMR125W, strain sto1, active compounds read low 1 | locus YMR129W, active compounds read low 1.01 | locus YMR205C, strain PFK2, active compounds read low 1.02 | locus YMR223W, strain ubp8, active compounds read low 1.02 | locus YMR231W, strain pep5, active compounds read low 1 | locus YMR307W, strain GAS1, active compounds read low 1.06 | locus YNL067W, strain RPL9B, active compounds read low 1.03 | locus YNL071W, strain lat1, active compounds read low 1.01 | locus YNL128W, strain TEP1, active compounds read low 0.984 | locus YNL153C, strain GIM3, active compounds read low 1.03 | locus YNL183C, strain NPR1, active compounds read low 0.924 | locus YNL209W, strain ssb2, active compounds read low 1.01 | locus YNL233W, strain BNI4, active compounds read low 1.06 | locus YNL248C, strain rpa49, active compounds read low 1.01 | locus YNL250W, strain rad50, active compounds read low 0.973 | locus YNL271C, strain bni1, active compounds read low 0.987 | locus YNL298W, strain CLA4, active compounds read low 1 | locus YNL307C, strain MCK1, active compounds read low 1.04 | locus YNL322C, strain KRE1 (second series), active compounds read low 1.01 | locus YNL322C, strain KRE1, active compounds read low 0.988 | locus YNR049C, strain mso1, active compounds read low 1.02 | locus YNR052C, strain pop2, active compounds read low 1.04 | locus YOL006C, strain TOP1, active compounds read low 1.06 | locus YOL012C, strain htz1 1 | locus YOL147C, strain pex11, active compounds read low 0.99 | locus YOR001W, strain rrp6, active compounds read low 1.01 | locus YOR061W, strain CKA2, active compounds read low 0.972 | locus YOR069W, strain VPS5, active compounds read low 1.01 | locus YOR070C, strain gyp1, active compounds read low 1.03 | locus YOR080W, strain dia2, active compounds read low 1 | locus YOR083W, strain WHI5, active compounds read low 0.986 | locus YOR106W, strain vam3, active compounds read low 1.01 | locus YOR136W, strain idh2, active compounds read low 0.994 | locus YOR144C, strain elg1, active compounds read low 0.988 | locus YOR184W, strain ser1, active compounds read low 0.957 | locus YOR231W, strain MKK1, active compounds read low 1.01 | locus YOR265W, strain rbl2, active compounds read low 1.01 | locus YOR270C, strain vph1, active compounds read low 0.999 | locus YOR290C, strain snf2, active compounds read low 0.99 | locus YOR316C, strain cot1, active compounds read low 1 | locus YPL051W, strain arl3, active compounds read low 1 | locus YPL078C, strain atp4, active compounds read low 1.01 | locus YPL106C, strain sse1, active compounds read low 1.02 | locus YPL240C, strain hsp82, active compounds read low 1.01 | locus YPL241C, strain CIN2, active compounds read low 0.999 | locus YPL256C, strain CLN2, active compounds read low 0.972 | locus YPR119W, strain clb2, active compounds read low 0.993 | locus YPR141C, strain kar3, active compounds read low 0.991 | locus YPR163C, strain tif3, active compounds read low 0.994 | locus YPR167C, strain met16, active compounds read low 0.999 | strain wtn01, active compounds read low 0.984
